# According to PubChem BioAssay:
# Activity calls are given as the source filed them. How the calls were made is not given here.
# Molecular target: Pantothenate synthetase (Mycobacterium tuberculosis (strain ATCC 25618 / H37Rv)) (UniProt P9WIL5)
# Assay: Coupled enzyme confirmation of inhibitors against recombinant Mtb PanC (AID 375);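 further: 0% = full reaction with vehicle and 100% = no enzyme background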
# Conditions: coupled enzyme assay; at 10 µM, active compounds read high
# Sequence of Pantothenate synthetase (Mycobacterium tuberculosis (strain ATCC 25618 / H37Rv)) (P9WIL5 whole entry, looked up): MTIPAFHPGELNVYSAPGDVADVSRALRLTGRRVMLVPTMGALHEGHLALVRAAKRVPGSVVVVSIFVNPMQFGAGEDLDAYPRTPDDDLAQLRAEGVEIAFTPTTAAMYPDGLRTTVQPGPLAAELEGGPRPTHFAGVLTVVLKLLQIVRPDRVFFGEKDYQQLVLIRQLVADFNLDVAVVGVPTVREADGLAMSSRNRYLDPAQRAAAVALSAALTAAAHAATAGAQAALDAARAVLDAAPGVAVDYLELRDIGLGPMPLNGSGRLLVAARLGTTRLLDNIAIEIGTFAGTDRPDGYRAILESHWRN
row,SMILES,inhibition
1,CCOC(=O)C(C)(C)Sc1nc2c(cnn2-c2ccc(Cl)cc2)c(=O)[nH]1,0% (inactive)
2,COC(=O)c1ccccc1NC(=O)COc1ccc(S(=O)(=O)N2CCCC2)cc1C,0% (inactive)
3,CCCCOc1ccc(C(=O)Nn2cnnc2)cc1,1% (inactive)
4,c1ccc(-n2ncc3c(N4CCCCC4)ncnc32)cc1,0% (inactive)
5,Cc1c(NC(=O)C2(c3ccccc3)CCOCC2)c(=O)n(-c2ccccc2)n1C,3% (inactive)
6,COc1cccc(Nc2c(F)c(F)c(F)c(F)c2C(=O)O)c1,7% (inactive)
7,COCCn1cc(C(=O)NCCCN2CCC(C)CC2)c2c3ccccc3n(C)c2c1=O,2% (inactive)
8,O=C1CC(Sc2nnc(-c3ccccc3)o2)C(=O)N1c1ccccc1 (stereo not given),0% (inactive)
9,Clc1ccc(C2=Nn3c(nnc3-c3n[nH]c4c3CCC4)SC2)cc1Cl,0% (inactive)
10,COc1cc(NC(=O)CSCc2cnn(-c3ccccc3)c2-n2cccc2)cc(OC)c1,6% (inactive)
11,COC(=O)CN1C(=O)C(O)(CC(=O)c2ccc(Cl)cc2)c2ccccc21 (stereo not given),0% (inactive)
12,O=C(NC1CC1)C1CCN(c2ccc(S(=O)(=O)N3CCOCC3)cc2)CC1,0% (inactive)
13,COc1ccc(C)cc1S(=O)(=O)N1CCN(Cc2ccccc2)CC1,11% (inactive)
14,O=C(COc1ccccc1)Nc1nc2ccccc2[nH]1,0% (inactive)
15,COc1ccc2nc3oc(C(=O)NC4CCN(Cc5ccccc5)CC4)cc3cc2c1,1% (inactive)
16,O=C(Nc1ccccc1N1CCN(c2ccc(F)cc2)CC1)c1ccccc1,0% (inactive)
17,O=C(NCc1ccco1)c1cc2c(s1)CSC2,0% (inactive)
18,CCN1C(=O)c2ccccc2S(=O)(=O)c2ccc(C(=O)NCc3cccnc3)cc21,0% (inactive)
19,O=C(Nc1ccc2c(c1)OCO2)c1nn(-c2ccccc2)c(=O)c2ccccc12,3% (inactive)
20,Cc1ccnc(SCCn2c(N3CCN(Cc4ccccc4)CC3)nc3c2c(=O)[nH]c(=O)n3C)n1,0% (inactive)

row,SMILES,inhibition
1,CCC(=O)N1CCc2cc(Br)cc(S(=O)(=O)C3(C(=O)OC)CC3)c21,0% (inactive)
2,O=C(Nc1ccccc1)c1cnc2n(c1=O)CCS2,0% (inactive)
3,CCOC(=O)C(NC(C)=O)(NS(=O)(=O)c1ccccc1)C(F)(F)F (stereo not given),2% (inactive)
4,Fc1ccc(C2C3=C(Nc4ncnn42)c2ccccc2OC3c2ccncc2)cc1 (stereo not given),0% (inactive)
5,CCN1CCc2c(C#N)c(N3CCCCC3)nc(NCc3ccccc3)c2C1,0% (inactive)
6,CCOC(=O)c1ccc(NS(=O)C23CC4CC(CC(C4)C2)C3)cc1 (stereo not given),8% (inactive)
7,COc1cccc(N2C(=O)N(c3ccccc3Cl)C3CS(=O)(=O)CC32)c1 (stereo not given),3% (inactive)
8,COC(=O)c1ccc2c(c1)C(=O)N(C1CCCCC1)C2=O,9% (inactive)
9,CC(C)(C)NCC(O)c1cc(O)cc(O)c1 (stereo not given),0% (inactive)
10,CCCCOCCCNC(=O)c1ccccc1OCC,2% (inactive)
11,COc1ccc(C2CC(c3ccc(Cl)cc3Cl)n3nc(N)nc3N2)cc1 (stereo not given),0% (inactive)
12,COCCNC(=O)c1cc2c(-c3ccccc3F)nn(C)c2s1,8% (inactive)
13,COC(=O)c1ccc(NC(=O)C(C)N2C(=O)c3ccccc3C2=O)cc1 (stereo not given),8% (inactive)
14,CC1=NC(Nc2nc(C)c3ccccc3n2)=NC(C)(C)C1,0% (inactive)
15,Cc1cc2ccccc2n1CCNC(=O)C1CC1,1% (inactive)
16,COc1ccc(-c2nnc(SCC(=O)N3CCOCC3)o2)cc1OC,0% (inactive)
17,N#CCOc1nc(N2CCOCC2)nc(N2CCOCC2)n1,0% (inactive)
18,COc1ccc(NS(=O)(=O)c2ccc(N)cc2)nn1,1% (inactive)
19,Clc1ccc2nc(N3CCCCC3)[nH]c2c1,3% (inactive)
20,O=C(CSc1nnc(CNC(=O)c2cccs2)o1)NC1CCCC1,0% (inactive)
